Measured values reported in PubChem BioAssay (EPA / NIEHS).
“And” between values parts separate entries of the source, which are not always exact repeats. Equal entries are not always repeated. Records with an inconclusive call do not appear. The source made the active and inactive calls. Rule for the calls, unless noted: active = hit-call score of the fitted dose curve at least 0.9, where 1 is the maximum; inactive = score below 0.9.

Key:
[1] = read-out: Interleukin-1 alpha (IL1a), IL1A (gene 3552); assay: BSK_LPS_IL1a: BioMAP Diversity Plus: LPS Assay for Interleukin-1 alpha (IL1a) Biomarker Activity (AID 2283080); details: primary human HUVEC with PBMC; actives raise or lower the signal
In short: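 Human umbilical vein endothelial cells co-cultured with peripheral blood mononuclear cells were LPS-stimulated and exposed to test chemicals for 24 h. IL-1 alpha was quantified by ELISA, with bidirectional curve fitting against DMSO as the negative control and baseline.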

[2] = BSK_LPS_PGE2: BioMAP Diversity Plus: LPS Assay for Prostaglandin E2 (PGE2) Biomarker Activity (AID 2283082); details: primary human HUVEC with PBMC; actives raise or lower the signal;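 for AC50: secreted prostaglandin E2 measured by ELISA in LPS-stimulated co-culture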
In short: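 ELISA read-out of PGE2 from human umbilical vein endothelial cells co-cultured with peripheral blood mononuclear cells under LPS, 24 h post-dose. Gain or loss of signal scored relative to DMSO baseline.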

[3] = read-out: Macrophage colony-stimulating factor (MCSF), CSF1 (gene 1435); assay: BSK_LPS_MCSF: BioMAP Diversity Plus: LPS Assay for Macrophage colony-stimulating factor (MCSF) Biomarker Activity (AID 2283083); details: primary human HUVEC with PBMC; actives raise or lower the signal
In short: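 Human umbilical vein endothelial cells co-cultured with peripheral blood mononuclear cells were exposed to compound for 24 h. M-CSF levels were measured by ELISA, and bidirectional curve fitting used DMSO as the negative control and baseline.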

[4] = read-out: Tissue Factor, F3 (gene 2152); assay: BSK_LPS_TissueFactor: BioMAP Diversity Plus: LPS Assay for Tissue Factor Biomarker Activity (AID 2283084); details: primary human HUVEC with PBMC; actives raise or lower the signal
In short: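 Human umbilical vein endothelial cells co-cultured with peripheral blood mononuclear cells were dosed and stimulated with LPS. Cell-surface CD142 was quantified by ELISA at 24 h. Activity was fitted bidirectionally against DMSO baseline.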

[5] = read-out: Tumor necrosis factor (Homo sapiens) (UniProt P01375); assay: BSK_LPS_TNFa: BioMAP Diversity Plus: LPS Assay for Tumour Necrosis Factor alpha (TNFa) Biomarker Activity (AID 2283085); details: primary human HUVEC with PBMC; actives raise or lower the signal;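 for AC50: TNFa protein level quantified by ELISA in the co-culture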
In short: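 HUVEC/PBMC co-culture, LPS-stimulated; 24 h post-dose; TNFa by ELISA; gain or loss of signal fitted bidirectionally vs DMSO baseline.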

[6] = read-out: Vascular cell adhesion molecule 1 (VCAM1), VCAM1 (gene 7412); assay: BSK_LPS_VCAM1: BioMAP Diversity Plus: LPS Assay for Vascular cell adhesion molecule 1 (VCAM1) Biomarker Activity (AID 2283086); details: primary human HUVEC with PBMC; actives raise or lower the signal
In short: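 ELISA read-out of VCAM-1 at 24 h post-dosing in an LPS-driven HUVEC/PBMC primary human co-culture; gain or loss of signal fitted bidirectionally against DMSO baseline. Cytotoxicity tracked in parallel cultures by SRB total-protein staining.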

[7] = read-out: CD38, CD38 (gene 952); assay: BSK_SAg_CD38: BioMAP Diversity Plus: SAg Assay for CD38 Biomarker Activity (AID 2283087); details: primary human HUVEC with PBMC; actives raise or lower the signal
In short: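 Measures CD38 on a human endothelial/PBMC co-culture driven by SEB and TSST-1, 24 h after compound exposure, using ELISA with fluorescence detection; DMSO defines baseline for bidirectional curve fitting.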

[8] = read-out: CD40, CD40 (gene 958); assay: BSK_SAg_CD40: BioMAP Diversity Plus: SAg Assay for CD40 Biomarker Activity (AID 2283088); details: primary human HUVEC with PBMC; actives raise or lower the signal
In short: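 Human umbilical vein endothelial cells co-cultured with PBMC; CD40 levels measured by ELISA with fluorescence read-out 24 h after chemical dosing. Gain or loss of signal fitted bidirectionally against DMSO baseline.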

[9] = read-out: CD69, CD69 (gene 969); assay: BSK_SAg_CD69: BioMAP Diversity Plus: SAg Assay for CD69 Biomarker Activity (AID 2283089); details: primary human HUVEC with PBMC; actives raise or lower the signal;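 for AC50: cell surface CD69 protein quantified by ELISA with fluorescence detection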
In short: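 Values derive from bidirectional fitting relative to DMSO vehicle. Cells: umbilical vein endothelium plus peripheral blood mononuclear cells, treated 24 h before fluorescent ELISA for CD69.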

[10] = read-out: Monocyte Chemoattractant Protein-1 (MCP1), CCL2 (gene 6347); assay: BSK_SAg_MCP1: BioMAP Diversity Plus: SAg Assay for Monocyte Chemoattractant Protein-1 (MCP1) Biomarker Activity (AID 2283090); details: primary human HUVEC with PBMC; actives raise or lower the signal
In short: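 Values derive from bidirectional fitting of ELISA-measured MCP1 against DMSO controls. Readings were taken 24 h after dosing human vascular endothelial cells co-cultured with peripheral blood mononuclear cells under superantigen stimulation.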

[11] = read-out: E-selectin (Homo sapiens) (UniProt P16581); assay: BSK_SAg_Eselectin: BioMAP Diversity Plus: SAg Assay for Eselectin Biomarker Activity (AID 2283091); details: primary human HUVEC with PBMC; actives raise or lower the signal
In short: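 HUVEC co-cultured with PBMC, compound dosed then read at 24 h; E-selectin measured by ELISA. Activity fitted bidirectionally against DMSO as negative control and baseline.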

[12] = read-out: Monokine induced gamma interferon (MIG), CXCL9 (gene 4283); assay: BSK_SAg_MIG: BioMAP Diversity Plus: SAg Assay for Monokine induced gamma interferon (MIG) Biomarker Activity (AID 2283092); details: primary human HUVEC with PBMC; actives raise or lower the signal
In short: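 Values reflect bidirectional fitting of ELISA-measured MIG against DMSO vehicle, taken 24 h after dosing of a co-culture of human umbilical vein endothelial cells and peripheral blood mononuclear cells.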

[13] = BSK_SAg_PBMCCytotoxicity: PBMC Cytotoxicity Assessment in the BioMAP Diversity Plus: SAg Assay (AID 2283093); details: primary human HUVEC with PBMC;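 note: PBMC viability measured as Alamar Blue reduction fluorescence at 546/580 nm; fitted both ways against DMSO so a hit may be loss or gain of signal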;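 for AC50: PBMC superantigen activated with SEB plus TSST-1 one hour after compound addition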
In short: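 Alamar Blue reduction (6 h, ex/em 546/580 nm) read after 90 h culture of PBMC pre-dosed 1 h then stimulated with SEB plus TSST-1, 20 ng/mL each. Gain or loss of signal fitted relative to DMSO.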

[14] = read-out: Interleukin-8 (IL8), CXCL8 (gene 3576); assay: BSK_SAg_IL8: BioMAP Diversity Plus: SAg Assay for Interleukin-8 (IL8) Biomarker Activity (AID 2283094); details: primary human HUVEC with PBMC; actives raise or lower the signal
In short: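 HUVEC/PBMC co-culture, 24 h post-dose; IL-8 by ELISA. Gain or loss of signal fitted bidirectionally vs DMSO baseline.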

[15] = BSK_SAg_Proliferation: Cell Proliferation Assessment in the BioMAP Diversity Plus: SAg Assay (AID 2283095); details: primary human HUVEC with PBMC;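 note: relative cell number as total protein by SRB absorbance in sub-confluent culture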
In short: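 HUVEC/PBMC co-culture, 96-well. TCA-fixed (10%), 0.1% SRB stain, A560 at 96 h. Protein content used as viability readout; bidirectional fitting vs DMSO control.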

[16] = BSK_SAg_SRB: Viability Assessment in the BioMAP Diversity Plus: SAg Assay (AID 2283096); details: primary human HUVEC with PBMC;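 note: cells read one day after compound addition; hits may be either gain or loss of signal compared with DMSO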
In short: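 SRB absorbance at 560 nm served as the viability read-out. Cells (HUVEC plus peripheral blood mononuclear cells) were TCA-fixed and stained 24 h post-dosing; activity fitted in both directions against DMSO controls.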

[17] = biological target: human CYP19A1, CYP19A1 (gene 1588) (UniProt P11511); assay: NVS_ADME_hCYP19A1: NovaScreen (NVS) CYP450-related Enzyme Activity (ADME) Assay for human CYP19A1 (AID 2283098; active = hit-call score of the fitted dose curve at least 0.9, where 1 is the maximum;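 for AC50: potency for inhibitors seen as loss of fluorescent enzyme signal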)
human CYP19A1, CYP19A1 (gene 1588), sequence (P11511 whole entry, looked up): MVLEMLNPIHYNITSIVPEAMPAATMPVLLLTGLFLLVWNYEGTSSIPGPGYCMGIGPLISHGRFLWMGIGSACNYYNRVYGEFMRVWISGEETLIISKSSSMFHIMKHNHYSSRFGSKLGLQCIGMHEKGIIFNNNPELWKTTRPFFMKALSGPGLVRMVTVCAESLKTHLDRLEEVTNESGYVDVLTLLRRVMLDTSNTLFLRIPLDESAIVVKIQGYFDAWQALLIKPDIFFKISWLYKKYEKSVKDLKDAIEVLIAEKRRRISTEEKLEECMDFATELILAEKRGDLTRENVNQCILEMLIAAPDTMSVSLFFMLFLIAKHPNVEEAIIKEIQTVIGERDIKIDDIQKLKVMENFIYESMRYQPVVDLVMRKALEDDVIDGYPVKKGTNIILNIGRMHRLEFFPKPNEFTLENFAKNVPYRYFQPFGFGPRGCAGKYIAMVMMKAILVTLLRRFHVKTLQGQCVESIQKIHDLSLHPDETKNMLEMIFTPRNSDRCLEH
In short: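 Primary testing was in duplicate at a single 10 uM concentration, with actives followed up in concentration-response series. Fluorescence read-out of recombinant enzyme activity at 0.5 h, cell-free. Acetonitrile was the negative-control baseline.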

Measured: AC50

E-selectin (Homo sapiens), sequence (P16581 whole entry, looked up): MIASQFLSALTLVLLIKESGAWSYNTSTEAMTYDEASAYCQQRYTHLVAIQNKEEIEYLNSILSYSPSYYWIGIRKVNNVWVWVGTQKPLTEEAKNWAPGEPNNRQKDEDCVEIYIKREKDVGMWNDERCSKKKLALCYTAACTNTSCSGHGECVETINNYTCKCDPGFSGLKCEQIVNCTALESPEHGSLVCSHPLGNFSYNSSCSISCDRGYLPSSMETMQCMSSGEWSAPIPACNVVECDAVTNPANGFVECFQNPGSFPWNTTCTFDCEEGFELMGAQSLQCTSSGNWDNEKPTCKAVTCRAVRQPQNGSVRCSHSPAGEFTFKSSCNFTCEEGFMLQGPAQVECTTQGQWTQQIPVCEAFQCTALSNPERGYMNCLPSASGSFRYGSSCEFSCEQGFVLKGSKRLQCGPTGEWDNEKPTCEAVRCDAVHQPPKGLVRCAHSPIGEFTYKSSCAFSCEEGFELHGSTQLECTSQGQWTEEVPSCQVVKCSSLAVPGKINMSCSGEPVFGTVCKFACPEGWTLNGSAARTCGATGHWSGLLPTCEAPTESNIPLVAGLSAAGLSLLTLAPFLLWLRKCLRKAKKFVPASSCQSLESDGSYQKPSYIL
Tumor necrosis factor (Homo sapiens), sequence (P01375 whole entry, looked up): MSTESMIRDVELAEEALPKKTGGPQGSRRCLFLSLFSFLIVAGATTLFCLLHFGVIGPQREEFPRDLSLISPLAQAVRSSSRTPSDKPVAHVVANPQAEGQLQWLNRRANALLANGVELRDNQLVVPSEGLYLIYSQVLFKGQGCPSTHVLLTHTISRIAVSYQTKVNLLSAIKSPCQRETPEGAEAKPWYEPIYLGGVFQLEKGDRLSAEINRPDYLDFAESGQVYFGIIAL

Nc1cccc(N)n1
not listed: [17]
inactive: all other assays above

CC/C=C\CCOC(=O)c1ccccc1O
inactive: [2] | [12] | [14]
active: [1] 29.6 µM | [3] 33 µM | [4] 33 µM | [5] 31.5 µM | [6] 37.9 µM | [7] 31 µM | [8] 33.6 µM | [9] 20 µM | [10] 28.5 µM | [11] 29.7 µM | [13] 33.3 µM | [15] 31.2 µM | [16] 30.7 µM

CC(Cl)COP(=O)(OCC(C)Cl)OCC(C)Cl (stereo not given)
active: [5] 1.31 µM
not listed: [17]
inactive: all other assays above

CCCCC(CC)COS(=O)(=O)O (stereo not given)
inactive: [17]

C=CCCCCCCCCC=O
not listed: [17]
inactive: all other assays above

COc1ccc(C(=O)c2ccccc2)c(O)c1
active: [2] 4.59 µM
not listed: [17]
inactive: all other assays above

C=CC(=O)NC(C)(C)C
not listed: [17]
inactive: all other assays above

CC=C(C)C=CC=C(C)C
active: [6] 20 µM | [7] 13.7 µM | [8] 6.97 µM | [9] 18.7 µM | [10] 2.58 µM | [11] 23.4 µM | [14] 6.5 µM | [15] 26.5 µM
inactive: [1] | [2] | [3] | [4] | [5] | [12] | [13] | [16]

c1ccc2sc(SSN3CCOCC3)nc2c1
active: [3] 12.2 µM | [7] 20 µM | [13] 20 µM | [15] 8.5 µM
not listed: [17]
inactive: all other assays above

Nc1nc(N)nc(-c2ccccc2)n1
not listed: [17]
inactive: all other assays above

CCCCC1C(=O)N(c2ccccc2)N(c2ccccc2)C1=O
not listed: [17]
inactive: all other assays above

C=C(C)C(=O)OCCCCCCCCCCCC
active: [5] 32.6 µM
not listed: [17]
inactive: all other assays above

Oc1ccccc1Cc1ccccc1O
active: [2] 2.47 µM and 1.8 µM
not listed: [17]
inactive: all other assays above

CCOC(=O)C1=NN(c2ccc(Cl)cc2Cl)C(C)(C(=O)OCC)C1 (stereo not given)
active: [2] 8.97 µM
not listed: [17]
inactive: all other assays above

O=C(Oc1ccccc1)c1ccccc1C(=O)Oc1ccccc1
active: [7] 29.7 µM | [9] 24.1 µM | [15] 20 µM
not listed: [8] | [17]
inactive: all other assays above

CCCCCCCO
not listed: [17]
inactive: all other assays above

Fc1ccc(Br)cc1
not listed: [17]
inactive: all other assays above

O=C1CCCCCCCCCCC1
not listed: [17]
inactive: all other assays above

CC(C)c1cccc(C(C)C)c1N
not listed: [17]
inactive: all other assays above

O=C(OCc1ccccc1)c1ccc(O)cc1
active: [17] 4.08 µM

Cc1ccc(C)c(OCCCC(C)(C)C(=O)O)c1
active: [17] 15.6 µM
